Test results as given in ChEMBL document CHEMBL3433997, “St. Jude Leishmania screening dataset” (2016).

Target: Glucose transporter (Leishmania mexicana) (UniProt O61059)
Test: ST_JUDE_LEISH: Cytotoxicity at 2uM final concentration against transgenic Leishmania Mexicana promastigotes LmGT2 that are glucose transport deficient and complemented with the L. Mexicana glucose transporter 2. Activity is measured by DNA content using SYBR green in vitro
Assay type: functional

First: Nc1ccc(-c2ccc(NC(=O)Nc3cc(C(F)(F)F)ccc3F)cc2)cn1
Second: COc1ccc2nc(-c3cc(-c4ccc(NC(=O)C(C)C)cc4)cnc3N)[nH]c2c1
The inhibition of the first is lower: 2.2% for the first, 12.9% for the second.

Compared with `O=C(/C=C/c1ccc(Cl)c(Cl)c1)NCCCCCCN1CCCN(C(=O)Nc2cccc(C(F)(F)F)c2)CC1`, `Cc1cc(OCCCN2CCCCC2)ccc1NC(=O)COc1ccc(Cl)cc1C(=O)c1cc(C#N)cc(C(F)(F)F)c1` is lower in inhibition: 0.59% for the first, 0.43% for the second.

Going from `COc1ccccc1CN1CCC(NC(=O)c2ccc(-c3cccc(C(F)(F)F)c3)s2)CC1` to `COc1ccc2nccc([C@@H](O)CN3CCC(NC(=O)c4cccc(-c5cc(C)no5)c4)CC3)c2c1`, the inhibition rises from -4.28% to 0.08%.

First: CN(C)C(=O)CN1CCN(c2ncnc(N3CCc4c([nH]c5ccccc45)[C@@H]3c3ccc4c(c3)CCO4)n2)CC1
Second: Cc1cc2ccccc2n1CC(=O)N1CC(C(=O)N2CCCCC2)Oc2ccccc21 (centres undefined)
The inhibition of the first is lower: -0.47% for the first, 2.89% for the second.

Going from `CCCNC(=O)c1ccc(N2CCC(c3ccccc3C)CC2)nc1` to `Cc1ccc(C)c(C2CCN(CCCCNC(=O)c3ccc(NC(=O)c4ccc(Cl)cc4)cc3)CC2)c1`, the inhibition falls from 0.97% to 0.05%.

Going from `Cc1ccc(F)cc1S(=O)(=O)Nc1ccc(CCN2CCC(N3CCCCC3)CC2)cc1` to `Cc1c(Cl)cccc1S(=O)(=O)N1CCCCC(c2ccc(C(F)(F)F)cc2)=N1`, the inhibition falls from 1.36% to -0.52%.

Going from `Cc1ccc(Nc2nccc(NCC(O)c3cccc(F)c3)n2)cc1` (centres undefined) to `Brc1cccc(Nc2nccc(Nc3ccc(Oc4ccccc4)cc3)n2)c1`, the inhibition rises from -0.59% to -0.46%.

First: COc1cc2c(Nc3ccc(NC(=O)c4ccccc4)cc3)ncnc2cc1OCCCN1CCOCC1
Second: c1ccc(COc2ccc(Nc3ncnc4cnc(-c5ccc(CNc6cccnc6)o5)cc34)cc2)cc1
The inhibition of the first is higher: 4.08% for the first, 0.83% for the second.

Compared with `COc1ccc(-c2ccccc2OCCCNc2nc(NCCc3ccc(O)cc3)nc(N3CCNCC3)n2)cc1`, `O=C(NC1CCCCC1)N(Cc1cccc(-c2ccc(CNCCc3ccccc3)cc2)c1)C1CCN(Cc2ccccc2)CC1` is higher in inhibition: 2.75% for the first, 4.45% for the second.

Compared with `O=c1cc(NCCCNCc2ccc(Cl)c(Cl)c2)[nH]c2ccc(Oc3ccccc3)cc12`, `Fc1cccc(Nc2nc(NCc3ccc(Cl)c(Cl)c3)nc(Nc3cccc(F)c3)n2)c1` is higher in inhibition: -0.72% for the first, 7.17% for the second.

First: O=C(Nc1ccc(-c2oc(C(=O)NCCc3cccc(Cl)c3)cc2-c2ccncc2)cc1)Nc1cccc(Cl)c1
Second: CC(=O)N(C)c1ccc(C(=O)Nc2cccc(-c3cccc(-c4nc5cc(C(F)(F)F)ccc5[nH]4)c3)c2)cc1
The inhibition of the first is lower: 2.92% for the first, 5.77% for the second.

Compared with `Cc1nc(C)c(-c2ccc(-c3ccc(F)cc3)cc2)c(O)c1Br`, `Cc1ccc(-c2cnc(N)c3cc(-c4ccnc(N)n4)ccc23)cc1` is lower in inhibition: -1.77% for the first, -1.88% for the second.

First: COC(=O)c1cccc(CNCc2cccc(-c3cccc(-c4nc5cccc(C)c5[nH]4)c3)c2)c1
Second: FC(F)(F)c1ccc2[nH]c(-c3cccc(-c4cccc(CNCc5cnn(-c6ccccc6)n5)c4)c3)nc2c1
The inhibition of the first is higher: 6.67% for the first, 3.27% for the second.

Going from `CCOC(=O)c1c(NC(=O)c2ccccc2)sc2c(O)c(CNC3CCCCC3)ccc12` to `C#Cc1cccc(NC(=O)[C@H](CC2CCCCC2)Nc2ccc(C#N)c3ccccc23)c1`, the inhibition rises from -0.44% to 1.87%.

First: N=C(N)NC(=O)Nc1cc(Br)c(Br)c(Br)c1
Second: CCCN1CCN(CC(O)CNC(=O)Nc2ccc(Cl)cc2)CC1 (centres undefined)
The inhibition of the first is lower: 1.74% for the first, 4.07% for the second.

Compared with `N#CCCN1CCN(Cc2cccc(-c3ccc(-c4nc5ccccc5[nH]4)cc3)c2)CC1`, `CCN(CC)CCN(Cc1ccc(-c2ccc(C(F)(F)F)cc2)cc1)C(=O)Cn1c(CCc2ccc(F)c(C#N)c2)nc(=O)c2ccccc21` is higher in inhibition: 0.84% for the first, 8.84% for the second.

Going from `CC(C)OC(=O)c1ccc(NC(=O)N[C@@H](Cc2ccc(O)cc2)C(=O)NC2CC3CCC(C2)N3Cc2ccccc2)cc1` (some centres undefined) to `CC(C)Sc1nc2c(c(=O)n1Cc1ccco1)C1(CCCCC1)Cc1ccccc1-2`, the inhibition rises from -0.07% to 1.54%.

Going from `CCc1cc2c(Sc3nnc(N)s3)ncnc2s1` to `Cc1nn(C)cc1C(C)Nc1nncc(-c2ccc(C(F)(F)F)cc2)n1` (centres undefined), the inhibition rises from -5.69% to 3.38%.

Compared with `NC1=NC2(CCCCC2)N(OCCCCCCN2C(=O)c3ccccc3C2=O)C(N)=N1`, `CCN(CC)CCCC(C)N=c1cc(C=Cc2ccccc2Cl)[nH]c2cc(Cl)ccc12` (centres undefined) is lower in inhibition: 11.2% for the first, 1.56% for the second.

In the case of `CC1=C(C(=O)Nc2cc3cn[nH]c3cc2F)C(c2ccc(Cl)c(NS(C)(=O)=O)c2)CC(=O)N1` (centres undefined), the inhibition is reported as -2.27%.
